Wnt act = activators of Wnt/beta-catenin signaling; Wnt/beta-catenin reporter cell assay, activator, plate reader; activation, % at 9.35 µM; hit rate 1.2% among 300,000; in the data active means activation above about 30%, passing the limit was not always enough; inconclusive means no clear call, values can overlap the other calls;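 further: 0% = neutral control wells and 100% = positive control wells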
AF4-AF9 inh = inhibitors of human MLL-AF4/AF9 interaction. P42568. AlphaScreen, biotin-AF4 peptide binding to FLAG-AF9. inhibition, % at 10 µM. hit rate 0.47% among 350,000. AID 651704;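 active means every replicate reaching a set inhibition limit, whatever the replicate mean, cut at about 25% in these data; inconclusive means mean inhibition reaches that limit but some replicates miss it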;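 further: 0% = plate neutral control median and 100% = total signal loss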
Target sequence (P42568 whole entry, looked up): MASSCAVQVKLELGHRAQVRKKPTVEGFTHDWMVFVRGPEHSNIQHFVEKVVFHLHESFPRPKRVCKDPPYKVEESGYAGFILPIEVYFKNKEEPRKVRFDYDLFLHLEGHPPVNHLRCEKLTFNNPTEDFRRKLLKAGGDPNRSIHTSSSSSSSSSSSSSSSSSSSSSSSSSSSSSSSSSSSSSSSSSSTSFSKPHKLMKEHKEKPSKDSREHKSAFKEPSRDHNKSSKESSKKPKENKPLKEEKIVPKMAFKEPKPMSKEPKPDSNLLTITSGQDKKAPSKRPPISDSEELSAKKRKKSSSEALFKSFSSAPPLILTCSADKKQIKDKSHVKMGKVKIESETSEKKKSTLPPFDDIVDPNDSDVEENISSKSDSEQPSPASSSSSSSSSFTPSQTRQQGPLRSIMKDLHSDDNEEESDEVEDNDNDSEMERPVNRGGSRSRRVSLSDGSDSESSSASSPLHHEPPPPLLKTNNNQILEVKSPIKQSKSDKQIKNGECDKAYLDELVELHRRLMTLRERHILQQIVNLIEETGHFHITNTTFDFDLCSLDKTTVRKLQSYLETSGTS
MITF TRPM1 HTS = activators of MITF-driven TRPM1 promoter activity in SK-MEL-5 cells; SK-MEL-5 TRPM1-promoter luciferase, 24 h; % of positive control, neutral wells = 0; activation, % at 12.5 µM; hit rate 0.75% among 300,000; AID 588334;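 active means mean activation of at least 80% with every replicate also reaching 80%; inconclusive means mean reaches 80% but some replicate falls short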;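 further: 0% = neutral control wells and 100% = parthenolide positive control wells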
esBAF inh = SWI/SNF esBAF complex inhibition; AID 602393; mouse ES cells, Bmi1-luciferase knock-in reporter, 24 h; 100% = twice the neutral-well signal; reporter increase, % at 12.5 µM; hit rate 2% among 350,000; in the data active means activation above about 40%; inconclusive means no clear call, values can overlap the other calls;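 further: 0% = median of the plate's neutral control wells and 100% = double that signal; a rise in the Bmi1 reporter signal indicates esBAF inhibition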
Ecoli rRNA inh = selective bacterial rRNA inhibition in E. coli; hit rate 1.6% among 350,000; E. coli WT GFP vs humanized-ribosome RFP mutants, fluorescence, 24 h; stronger effect = lower value; DMSO median 0, no signal -100; GFP signal change (wild-type ribosome), % (test concentration not listed);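 active means significant combined selectivity score with lowered wild-type GFP, culture density cut under 30%, mutant RFP and density less affected; inactive means any of these conditions unmet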
* marks the source's active call; other numbers are inactive results; ? = inconclusive; / = no result given. Most compounds without a hit are left out; they make up all but 3.7% or so of the library.

SMILES	Wnt act	AF4-AF9 inh	MITF TRPM1 HTS	esBAF inh	Ecoli rRNA inh
O=S(=O)(NCCc1ccccc1)c1ccc(F)cc1Br	0	-5	17	8	-40
Cc1csc(NC(=O)c2ccc3nc[nH]c3c2)n1	36*	-2	19	-11	3
Cc1ccc2c(COC(=O)c3ccc(C)c(C)c3)cc(=O)oc2c1	-2	0	48	46*	4
COc1ccc(N(C(=O)Cn2cnc3ccccc32)C(C(=O)NC2CCCCC2)c2ccccc2)cc1 (stereo not drawn)	56*	/	4	-3	/
Cc1cc(OCC(=O)NC(C)(C)C)ccc1Cl	7	-4	74	62*	7
Cc1csc2nc(CSc3nc4ccccc4o3)cn12	34*	/	?	44*	-12
COc1cc(/C=C2\Oc3cc(O)ccc3C2=O)ccc1O	4	-1	78	46*	/
C[C@H]1CN([C@@H](C)CO)C(=O)c2cc(C3=CCCC3)cnc2O[C@H]1CN(C)C(=O)c1cccnc1	/	-3	/	7	6
C[C@@H]1CN([C@H](C)CO)S(=O)(=O)c2ccc(C3=CCCCC3)cc2O[C@H]1CN(C)S(=O)(=O)c1ccc(F)cc1	/	1	/	7	1
N#Cc1ccc(-c2nc3ccc(Br)cn3c2Cc2ccccc2C(F)(F)F)cc1	-4	3	/	2	-8
COc1ccc(C#CC2=CC(=O)CC(C)(C)C2)cc1	8	10	/	45*	9
O=C(Nc1ccc2c(c1)CCC2)c1cccc(F)c1	21	-14	95*	/	-46
COCCN(Cc1cc2cc3c(cc2nc1Cl)OCO3)C(=O)Nc1ccc(F)cc1	0	-18	-14	0	-27*
Cn1c(CSc2nc3ccc(Br)cc3[nH]2)nc2ccccc21	0	-7	-1	13	-22*
CCOC(=O)C1CCN(C(=O)CCc2nnc3ccc(N4CCN(C)CC4)nn23)CC1	0	-2	2	2	11
Cc1cc(C)n(C(CC(=O)N2CCc3ccccc3C2)C(=O)O)n1 (stereo not drawn)	-1	/	-4	/	/
O=C(CCS(=O)(=O)c1ccc(Cl)cc1)Nc1nc(-c2cccnc2)cs1	-2	0	-23	-3	10
Fc1ccc2cnc(-c3ccsc3)cc2c1	2	2	/	/	-16
O=C(C[C@H]1CC[C@H]2[C@@H](COC[C@@H](O)CN2Cc2cccc(Cl)c2)O1)N1CCOCC1	/	-1	/	2	8
N#C/C(C(N)=O)=C1/SC(Cc2ccc(F)cc2)C(=O)N1c1ccccc1 (stereo not drawn)	-3	-2	/	/	-6
Cc1cc(C(=O)NCC(=O)Nc2ccc(F)c(F)c2)c(C)o1	0	0	0	-1	-6
CCOc1ccc2c(c1)sc(=NC(=O)C1CC1)n2C	-1	-17	6	60*	-12
CN(C)c1ccc(NC(=O)Nc2ccc3snnc3c2)cc1	/	/	65	69*	/
COc1ccc(NC(=O)c2ccc3c(c2)CCN3S(C)(=O)=O)cc1	3	-1	/	8	-4
COc1cccc(CNC(=O)C(Cc2ccccc2)n2cccc2)c1 (stereo not drawn)	44*	2	13	/	-7
SMILES	Wnt act	AF4-AF9 inh	MITF TRPM1 HTS	esBAF inh	Ecoli rRNA inh
CC(CCc1ccccc1)NC(=O)CN(C)Cc1ccc(F)cc1 (stereo not drawn)	2	1	-2	-37	-4
O=C(Nc1cccc(-c2ccc(N3CCOCC3)nn2)c1)c1ccc([N+](=O)[O-])cc1	31*	-2	99*	52*	8
O=c1sc2ccccc2n1CCCOc1ccccc1	71*	/	52	81*	/
O=S1(=O)CCOCCCN1Cc1ccccc1F	0	-4	5	-1	6
Cn1c(C(C(=O)NCC2CCCO2)N(CCc2ccccc2)C(=O)Cn2nnc3ccccc32)nc2ccccc21 (stereo not drawn)	-4	2	-12	-4	-22*
Cc1cc(C)c(OCC(=O)Nc2cccc(O)c2)cc1C	/	/	?	55*	/
COc1cc(-c2cc(=O)c3ccccc3o2)ccc1O	28	0	/	38	2
O=S(=O)(c1ccc(-c2nnc(SCc3ccccc3)o2)cc1)N1CCCC1	-8	/	3	14	/
CCN(Cc1ccncc1)C(=O)c1cc(COc2ccc(C)c(C)c2)on1	1	0	4	8	-11
Brc1ccc(/C=N/Nc2nc3ccccc3o2)cc1	47*	4	99*	?	-33
COc1cccc(N/N=C/c2cccc(Br)c2O)c1	35*	/	60	53*	0
C#CCSc1ncc(-c2ccccc2)cn1	9	-6	59	73*	-6
O=C(CN1CCC(NC(=O)C2CCCCC2)CC1)Nc1ccccc1	4	-2	11	-2	1
CCCC(=O)Nc1ccc2c(c1)C(=O)N(C)C[C@H](OC)[C@@H](C)CN(Cc1cccc(F)c1)[C@@H](C)CO2	/	0	/	11	-4
CCCOc1ccc(-c2cc(C(=O)NCC3CCCO3)c3ccccc3n2)cc1 (stereo not drawn)	5	-1	22	23*	/
Cc1[nH]nc(SCC(=O)Nc2cccc(O)c2)c1[N+](=O)[O-]	11	1	8	/	-17
CCCNC(=O)C[C@@H]1CC[C@H]2[C@@H](COc3ccc(NC(=O)NCC)cc3C(=O)N2C)O1	/	-1	/	-7	/
CCOc1ccc(N2C(=O)C(CC(=O)Nc3ccc(F)cc3)N(Cc3ccccn3)C2=S)cc1 (stereo not drawn)	2	9	1	/	2
COC(=O)c1ccc(C(=O)Nc2ccc(C(C)C)cc2N)cc1	/	-3	68	47*	14
Cc1ccc(N2CN(CCC3=CCCCC3)CNC2=S)cc1	49*	4	/	-2	21
CN1/C(=C/C=C/c2n(C)c3cc([N+](=O)[O-])c([N+](=O)[O-])cc3[n+]2C)C(C)(C)c2ccccc21	-2	55*	/	-58	-59*
O=C(Nc1ccc(-c2nc3ccccc3[nH]2)cc1)c1ccc2c(c1)OCO2	-13	-1	-41	45*	2
Nc1nc(-c2ccccc2)c(N=Nc2ccc(Cl)cc2)s1	-1	-3	-9	/	-42*
CCNc1oc(-c2cccc3ccccc23)nc1C#N	/	/	43	60*	/
COc1ccc(C(=O)c2c[nH]c(C(=O)NCCCn3ccnc3)c2)cc1	40*	1	-5	5	19
SMILES	Wnt act	AF4-AF9 inh	MITF TRPM1 HTS	esBAF inh	Ecoli rRNA inh
COc1cccc(C(=O)Nc2nnc(Cc3ccc(OC)c(OC)c3)s2)c1	-1	/	/	/	-2
Cn1c(SCC(=O)c2ccccc2F)nnc1C1CC1	12	/	15	32	/
Cc1ccc(NC(=O)c2ccccc2OCC(=O)c2ccccc2)cc1	/	/	/	17	/
Cc1cccc(NC(=O)c2c(O)c3ccccc3[nH]c2=O)c1	41*	1	106*	49*	3
CC1CCCCN1S(=O)(=O)c1ccc2[nH]c(=O)cc(C(=O)NCCCN3CCCCCC3)c2c1 (stereo not drawn)	0	23	8	1	1
CCCn1cc(SCC(=O)Nc2nnc(C)s2)c2ccccc21	1	-10	-5	1	7
CCOc1cc2[nH]c(=S)n(C(C)C)c(=O)c2cc1OCC	-6	/	-15	-1	/
CCc1nc2c(OCC(=O)c3ccc(Cl)cc3Cl)cccn2c1N(C=O)Cc1ccccc1	-2	-6	/	-1	-3
O=C(Nc1ccc2c(c1)C(=O)OC2)c1ccc(Cl)cc1Cl	11	?	75	53*	5
COc1cc2c(c(OC)c1OC)C(=O)C(=Cc1ccccc1)O2	-1	10	7	6	-29*
